From PubChem BioAssay (EPA / NIEHS)
Values joined by “and” are separate entries in the source; they are usually repeats but may differ in a detail not shown here. Equal values may be shown once. Results filed as inconclusive are left out. More than one record can exist for a structure, and the calls need not agree. Active and inactive are the calls of the source. Rule for the calls, unless noted: active = hit-call score of the fitted dose curve at least 0.9, where 1 is the maximum; inconclusive = response in the unintended direction; inactive = score below 0.9.

Legend:
[1] = target: Agonist Androgen Response Element (ARE), AR (gene 367) (UniProt P10275); experiment: OT_AR_ARELUC_AG_1440: Odyssey Thera (OT) 24-hour CHO-K1 Luciferase Assay for Agonist Androgen Response Element (ARE) (AID 2283379)
In short: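 Agonist mode, 24 h exposure in CHO-K1 ARE-luciferase cells; values reflect luminescence induction over vehicle.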

[2] = target: Bile acid receptor (Homo sapiens) (UniProt Q96RI1); experiment: OT_FXR_FXRSRC1_0480: Odyssey Thera (OT) 8-hour HEK293T Protein-Complementation Assay for Farnesoid X receptor/SRC-1 Co-activator (AID 2283383)
In short: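 HEK293T protein-fragment complementation assay: FXR and SRC-1 coactivator are fused to reporter fragments, and their interaction restores a fluorescent reporter. Readout was taken 8 h after dosing, with gain of signal fit relative to DMSO.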

[3] = target: Retinoic acid receptor RXR-alpha (Homo sapiens) (UniProt P19793); experiment: OT_NURR1_NURR1RXRa_0480: Odyssey Thera (OT) 8-hour HEK293T Protein Complementation Assay for Nurr1/retinoid X receptor (RXR) (AID 2283385)
In short: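 HEK293T cells expressing Nurr1 and RXRα fused to reporter fragments (protein-fragment complementation); fluorescence measured 8 h after dosing. Gain of signal fitted relative to DMSO.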

[4] = target: Retinoic acid receptor RXR-alpha (Homo sapiens) (UniProt P19793); experiment: OT_NURR1_NURR1RXRa_1440: Odyssey Thera (OT) 24-hour HEK293T Protein Complementation Assay for Nurr1/retinoid X receptor (RXR) (AID 2283386)
In short: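 HEK293T protein-fragment complementation of Nurr1 and RXRα fused to reporter fragments; compounds 24 h. Fluorescence gain from reconstituted reporter fitted versus DMSO.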

[5] = target: Peroxisome proliferator-activated receptor gamma (Homo sapiens) (UniProt P37231); experiment: OT_PPARg_PPARgSRC1_0480: Odyssey Thera (OT) 8-hour Protein-Complementation Assay for Peroxisome Proliferator-activated Receptor Gamma / SRC-1 Co-activator (AID 2283387);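 note: nuclear to cytoplasmic split Venus YFP fluorescence ratio reporting PPARg SRC-1 interaction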
In short: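 Protein-fragment complementation of split Venus YFP reports PPARg/SRC-1 interaction in HEK293T (transfected 48 h before treatment), exposed 8 h. Readout: N/C fluorescence ratio at 488 nm from imaging, Draq5 for segmentation, positive fit relative to DMSO.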

[6] = target: Peroxisome proliferator-activated receptor gamma (Homo sapiens) (UniProt P37231); experiment: OT_PPARg_PPARgSRC1_1440: Odyssey Thera (OT) 24-hour Protein-Complementation Assay for Peroxisome Proliferator-activated Receptor Gamma/ SRC-1 Co-activator (AID 2283388);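 note: nuclear to cytoplasmic ratio of reconstituted Venus YFP fluorescence in fixed imaged cells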
In short: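 Transient HEK293T, YFP fragments 1-158/159-239 (mutant IFP1/IFP2) fused to PPARg/SRC-1; 24 h dosing; fix 4% formaldehyde, Draq5; Opera imaging 488/635 nm; N/C ratio, gain vs DMSO.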

[7] = CEETOX_H295R_11DCORT: CeeTox H295R High-throughput Steroidogenesis Assay for 11-Deoxycortisol (11DCORT) (AID 2283432; active = hit-call score of the fitted dose curve at least 0.9, where 1 is the maximum; inactive = score below 0.9;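 for AC50: 11-deoxycortisol secreted into the medium measured by LC-MS/MS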); conditions: actives raise or lower the signal
In short: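 Human adrenal H295R cells were prestimulated with 10 uM forskolin for 48 h, then exposed to test chemical (0.1% DMSO final) for 48 h. Medium 11-deoxycortisol was quantified by MTBE extraction and HPLC-MS/MS; bidirectional fitting relative to DMSO.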

[8] = CEETOX_H295R_OHPREG: CeeTox H295R High-throughput Steroidogenesis Assay for OH-Pregnenolone (OHPREG) (AID 2283434; active = hit-call score of the fitted dose curve at least 0.9, where 1 is the maximum; inactive = score below 0.9); conditions: actives raise or lower the signal
In short: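 Hormone levels in spent medium were measured by tandem mass spectrometry following liquid-liquid extraction. Cells (H295R) had been forskolin-stimulated (10 uM, 48 h) before a 48 h chemical exposure at 0.1% DMSO, with activity fitted in both directions against DMSO.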

[9] = CEETOX_H295R_OHPROG: CeeTox H295R High-throughput Steroidogenesis Assay for OH-Progesterone (OHPROG) (AID 2283435; active = hit-call score of the fitted dose curve at least 0.9, where 1 is the maximum; inactive = score below 0.9); conditions: actives raise or lower the signal
In short: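 H295R adrenal cells prestimulated 48 h with 10 uM forskolin, then exposed 48 h to chemical (0.1% DMSO final). 17alpha-hydroxyprogesterone in medium quantified by HPLC-MS/MS; bidirectional fit versus DMSO, with MTT viability measured in the same wells.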

[10] = CEETOX_H295R_CORTIC: CeeTox H295R High-throughput Steroidogenesis Assay for Corticosterone (CORTIC) (AID 2283437; active = hit-call score of the fitted dose curve at least 0.9, where 1 is the maximum; inactive = score below 0.9;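 note: corticosterone secreted into medium quantified by mass spectrometry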); conditions: actives raise or lower the signal
In short: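 Corticosterone secreted into medium is measured by reverse-phase HPLC with tandem MS following liquid-liquid extraction. Cells are forskolin-stimulated (10 uM, 48 h) before 48 h test exposure; activity fitted in both directions against DMSO.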

[11] = CEETOX_H295R_CORTISOL: CeeTox H295R High-throughput Steroidogenesis Assay for Cortisol (AID 2283438; active = hit-call score of the fitted dose curve at least 0.9, where 1 is the maximum; inactive = score below 0.9;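 note: cortisol secreted into medium quantified by LC-MS/MS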); conditions: actives raise or lower the signal
In short: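 Forskolin-primed H295R cells (10 uM, 48 h) treated 48 h with test chemical in 0.1% DMSO. Cortisol in medium quantified by MTBE extraction and HPLC-MS/MS; bidirectional fit vs DMSO, MTT viability in same wells.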

[12] = CEETOX_H295R_DOC: CeeTox H295R High-throughput Steroidogenesis Assay for DOC (AID 2283439; active = hit-call score of the fitted dose curve at least 0.9, where 1 is the maximum; inactive = score below 0.9); conditions: actives raise or lower the signal
In short: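 H295R cells prestimulated 48 h with 10 uM forskolin, then exposed 48 h to test chemical (0.1% DMSO final). Medium 11-deoxycorticosterone measured by HPLC-MS/MS after MTBE extraction; bidirectional fit vs DMSO, viability checked by MTT in same wells.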

[13] = target: Estrogen receptor (Homo sapiens) (UniProt P03372); experiment: OT_ERa_GFPERaERE_0480: Odyssey Thera (OT) 8-hour HeLa Transcription Induction Assay for Estrogen Receptor (AID 2283381; active = hit-call score of the fitted dose curve at least 0.9, where 1 is the maximum; inactive = score below 0.9)
In short: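 HeLa cells expressing GFP reporter under estrogen response element, imaged 8 h after dosing. GFP induction quantified by high-content fluorescence microscopy image analysis; gain of signal fitted versus DMSO.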

[14] = target: Estrogen receptor (Homo sapiens) (UniProt P03372); experiment: OT_ERa_GFPERaERE_0120: Odyssey Thera (OT) 2-hour HeLa Transcription Induction Assay for Estrogen Receptor (AID 2283382)
In short: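 HeLa cells were dosed for 2 h, then GFP reporter induction was quantified by fluorescence microscopy with high-content image analysis. Gain of signal fitted against DMSO baseline.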

[15] = CEETOX_H295R_ESTRADIOL: CeeTox H295R High-throughput Steroidogenesis Assay for Estradiol (AID 2283440; active = hit-call score of the fitted dose curve at least 0.9, where 1 is the maximum; inactive = score below 0.9;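 note: estradiol secreted into medium quantified by LC-MS/MS after dansyl derivatisation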); conditions: actives raise or lower the signal
In short: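 Following OECD 456 with minor changes, H295R cells received 10 uM forskolin for 48 h and then test chemical for 48 h. Hormone output was read by HPLC-MS/MS, with cytotoxic concentrations diluted until MTT viability reached ≥70%.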

[16] = CEETOX_H295R_ANDR: CeeTox H295R High-throughput Steroidogenesis Assay for Androstenedione (ANDR) (AID 2283436; active = hit-call score of the fitted dose curve at least 0.9, where 1 is the maximum; inactive = score below 0.9); conditions: actives raise or lower the signal
In short: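 Read-out is androstenedione secreted into medium, measured by tandem mass spectrometry after liquid-liquid extraction. Cells were H295R, dosed for 48 h per modified OECD 456; activity fitted in both directions relative to DMSO.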

Measured: AC50

Sequence of Peroxisome proliferator-activated receptor gamma (Homo sapiens) (P37231 whole entry, looked up, the tested form may be a part): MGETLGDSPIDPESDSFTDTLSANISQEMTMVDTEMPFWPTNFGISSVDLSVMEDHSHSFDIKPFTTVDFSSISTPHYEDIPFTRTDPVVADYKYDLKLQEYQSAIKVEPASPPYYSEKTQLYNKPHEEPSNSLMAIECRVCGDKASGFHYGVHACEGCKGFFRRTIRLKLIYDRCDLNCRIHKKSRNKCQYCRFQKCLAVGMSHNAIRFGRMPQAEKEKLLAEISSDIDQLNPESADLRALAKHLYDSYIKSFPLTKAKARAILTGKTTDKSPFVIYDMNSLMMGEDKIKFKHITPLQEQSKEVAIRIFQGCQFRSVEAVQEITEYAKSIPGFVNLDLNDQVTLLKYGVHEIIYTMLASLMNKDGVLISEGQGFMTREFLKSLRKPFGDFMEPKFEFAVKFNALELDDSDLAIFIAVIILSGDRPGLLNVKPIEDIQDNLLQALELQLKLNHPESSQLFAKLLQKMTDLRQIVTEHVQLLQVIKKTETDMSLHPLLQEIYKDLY
Sequence of Estrogen receptor (Homo sapiens) (P03372 whole entry, looked up): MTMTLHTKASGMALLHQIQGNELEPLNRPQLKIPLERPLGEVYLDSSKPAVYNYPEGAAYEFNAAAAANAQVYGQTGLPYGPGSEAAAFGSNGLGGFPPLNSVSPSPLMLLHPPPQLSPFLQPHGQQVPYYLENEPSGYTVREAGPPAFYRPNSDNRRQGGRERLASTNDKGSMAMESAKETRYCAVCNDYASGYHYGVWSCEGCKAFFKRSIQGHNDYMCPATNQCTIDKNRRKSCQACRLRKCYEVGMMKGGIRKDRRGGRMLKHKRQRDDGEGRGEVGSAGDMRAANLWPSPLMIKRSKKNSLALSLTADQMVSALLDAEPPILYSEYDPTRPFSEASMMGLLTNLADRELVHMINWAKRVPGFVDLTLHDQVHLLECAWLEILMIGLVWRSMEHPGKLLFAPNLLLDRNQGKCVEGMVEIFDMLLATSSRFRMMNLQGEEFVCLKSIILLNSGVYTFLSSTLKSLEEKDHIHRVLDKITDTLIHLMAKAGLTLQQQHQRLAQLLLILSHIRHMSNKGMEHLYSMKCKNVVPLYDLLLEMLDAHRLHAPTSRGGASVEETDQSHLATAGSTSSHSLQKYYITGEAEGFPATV
Sequence of Retinoic acid receptor RXR-alpha (Homo sapiens) (P19793 whole entry, looked up, the tested form may be a part): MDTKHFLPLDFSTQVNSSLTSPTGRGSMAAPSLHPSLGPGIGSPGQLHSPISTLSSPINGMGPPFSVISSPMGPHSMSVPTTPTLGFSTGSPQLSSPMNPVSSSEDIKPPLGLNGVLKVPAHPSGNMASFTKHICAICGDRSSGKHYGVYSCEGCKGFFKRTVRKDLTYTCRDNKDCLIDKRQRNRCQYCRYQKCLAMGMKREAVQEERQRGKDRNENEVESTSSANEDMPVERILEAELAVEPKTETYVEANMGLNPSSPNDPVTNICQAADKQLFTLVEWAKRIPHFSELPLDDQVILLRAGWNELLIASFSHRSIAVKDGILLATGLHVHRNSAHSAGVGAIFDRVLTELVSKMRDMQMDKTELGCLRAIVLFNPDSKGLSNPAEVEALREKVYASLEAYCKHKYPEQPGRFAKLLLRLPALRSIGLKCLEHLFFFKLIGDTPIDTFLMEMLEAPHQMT
Sequence of Agonist Androgen Response Element (ARE), AR (gene 367) (P10275 whole entry, looked up): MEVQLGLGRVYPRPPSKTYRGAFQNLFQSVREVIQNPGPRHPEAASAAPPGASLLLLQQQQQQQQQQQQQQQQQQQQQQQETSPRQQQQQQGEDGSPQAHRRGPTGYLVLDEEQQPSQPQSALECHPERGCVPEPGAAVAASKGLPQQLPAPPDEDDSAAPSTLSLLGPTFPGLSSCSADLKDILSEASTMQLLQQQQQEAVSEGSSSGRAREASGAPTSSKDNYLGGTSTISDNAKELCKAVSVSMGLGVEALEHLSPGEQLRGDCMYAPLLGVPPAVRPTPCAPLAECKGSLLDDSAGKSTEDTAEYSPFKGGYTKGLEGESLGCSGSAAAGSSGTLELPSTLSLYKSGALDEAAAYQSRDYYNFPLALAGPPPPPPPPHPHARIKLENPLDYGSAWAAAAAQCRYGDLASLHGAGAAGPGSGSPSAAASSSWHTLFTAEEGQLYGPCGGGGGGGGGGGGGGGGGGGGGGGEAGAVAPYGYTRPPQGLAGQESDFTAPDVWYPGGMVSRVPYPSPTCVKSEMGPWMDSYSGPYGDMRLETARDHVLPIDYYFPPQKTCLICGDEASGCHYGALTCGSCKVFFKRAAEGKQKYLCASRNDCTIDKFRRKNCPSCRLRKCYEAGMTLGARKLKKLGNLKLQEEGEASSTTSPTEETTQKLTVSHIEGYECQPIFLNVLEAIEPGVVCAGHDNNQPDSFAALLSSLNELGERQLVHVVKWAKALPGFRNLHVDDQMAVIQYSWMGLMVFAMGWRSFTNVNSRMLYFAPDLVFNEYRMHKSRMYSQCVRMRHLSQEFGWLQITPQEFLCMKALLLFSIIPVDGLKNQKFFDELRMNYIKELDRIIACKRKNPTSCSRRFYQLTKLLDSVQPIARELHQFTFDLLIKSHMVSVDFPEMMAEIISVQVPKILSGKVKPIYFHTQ
Sequence of Bile acid receptor (Homo sapiens) (Q96RI1 whole entry, looked up, the tested form may be a part): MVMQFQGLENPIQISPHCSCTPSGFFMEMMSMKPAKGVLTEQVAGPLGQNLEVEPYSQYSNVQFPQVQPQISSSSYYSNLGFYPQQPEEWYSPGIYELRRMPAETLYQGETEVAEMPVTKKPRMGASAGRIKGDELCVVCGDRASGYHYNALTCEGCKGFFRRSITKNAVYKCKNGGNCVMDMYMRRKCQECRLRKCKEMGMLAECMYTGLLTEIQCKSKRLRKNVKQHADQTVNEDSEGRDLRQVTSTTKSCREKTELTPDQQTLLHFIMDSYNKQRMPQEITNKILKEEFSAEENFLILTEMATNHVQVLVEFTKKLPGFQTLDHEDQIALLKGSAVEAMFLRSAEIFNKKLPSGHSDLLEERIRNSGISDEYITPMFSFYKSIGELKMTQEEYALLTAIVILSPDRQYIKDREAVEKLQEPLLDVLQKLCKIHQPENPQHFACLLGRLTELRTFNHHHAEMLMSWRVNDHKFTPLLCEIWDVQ

COC(=O)CSc1cc(N=c2sc(=O)n3n2CCCC3)c(F)cc1Cl
inactive: [1] | [2] | [3] | [4] | [5] | [6]

S=C([S-])NCCNC(=S)[S-].[Mn+2]
active: [4] 69.5 µM
inactive: [3] | [4] | [5] | [6] | [7] | [8] | [9] | [10] | [11] | [12]

COCCO
inactive: [13] | [14] | [3] | [4] | [5] | [6]

CCNc1nc(N)nc(Cl)n1
inactive: [3] | [4] | [8] | [9]

CCCCCOC(=O)COc1cc(N2C(=O)C3=C(CCCC3)C2=O)c(F)cc1Cl
not listed: [1] | [2] | [16]
inactive: all other assays above

CCC(C)OC(=O)N1CCCCC1CCO (stereo not given)
inactive: [2] | [3] | [4] | [5] | [6]

CCSC(=O)N(CC(C)C)CC(C)C
inactive: [1] | [13] | [14] | [4] | [5] | [6]

CC(=O)S[C@@H]1CC2=CC(=O)CC[C@]2(C)[C@H]2CC[C@@]3(C)[C@@H](CC[C@@]34CCC(=O)O4)[C@H]12
active: [7] 1.76 µM | [8] 0.805 µM | [16] 1.63 µM | [11] 1.83 µM
not listed: [1] | [2]
inactive: all other assays above

CCCCOC(=O)C(C)Oc1ccc(Oc2ccc(C(F)(F)F)cn2)cc1 (stereo not given)
inactive: [13] | [14] | [2] | [3] | [4] | [5] | [6]
active: [3] 65.1 µM

CCN(CC)C(=O)c1cccc(C)c1
inactive: [13] | [14] | [2] | [3] | [4] | [5] | [6]

COC(=O)c1ccccc1C(=O)O
inactive: [13] | [14] | [3] | [4] | [5] | [6]

CCOC(=O)C(C)Oc1ccc(Oc2nc3ccc(Cl)cc3o2)cc1 (stereo not given)
inactive: [3] | [4] | [5] | [6]
active: [2] 35.9 µM | [3] 78.9 µM

CN(C)C(=O)Nc1ccc(Cl)c(Cl)c1
active: [9] 42.6 µM | [16] 30.8 µM
not listed: [1] | [2] | [15]
inactive: all other assays above

CCCCC(CC)CN1C(=O)C2C3C=CC(C3)C2C1=O (stereo not given)
not listed: [1] | [2] | [16]
inactive: all other assays above

OB(O)O
inactive: [13] | [14] | [2] | [4] | [5] | [6]

CCCN(CCC)c1c([N+](=O)[O-])cc(C(F)(F)F)c(N)c1[N+](=O)[O-]
active: [13] 1.3 µM | [14] 0.895 µM | [2] 56.9 µM | [3] 32.7 µM and 55.6 µM | [4] 35.9 µM and 34.9 µM
inactive: [5] | [6]

CCCCC(CC)COC(=O)c1ccccc1C(=O)O (stereo not given)
inactive: [3] | [4]

CC1(C)C(C=C(Cl)Cl)C1C(=O)OCc1cccc(Oc2ccccc2)c1 (stereo not given)
active: [7] 11.3 µM | [9] 11.1 µM
not listed: [2] | [5] | [6] | [15]
inactive: all other assays above
